Activity calls are given as the source filed them.
What was measured:
[1] = tested on: Human papillomavirus type 1a protein E7 (residues 44-93); test: small molecules binding HPV E7 44-93 – biochemical, small-molecule microarray, residues 44-93, 635 nm fluorescence, primary screen (AID 1108); conditions: fluorescence 635 nm, higher = more signal;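 also: E7 fragment applied at 1 µg/mL in TBST for 1 h at 4 C; score combines spot fluorescence with its signal to noise ratio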
[2] = hepatitis C replication reporter changes, two-sided – Huh7 cells, luciferase reporter, HCV replication inhibitor project, primary screen (AID 1109); conditions: Huh7 HCV replicon luciferase reporter, 48 h; higher = more signal;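 also: huh7 hepatoma cells harbouring a luciferase neomycin HCV replicon reporter; luciferase luminescence as measure of HCV replicon replication; test concentration not given here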
[3] = biological target: Left-right determination factor 2 (Homo sapiens) (UniProt O00292); test: small molecules binding LEFTY2 protein – biochemical, small-molecule microarray, 635 nm fluorescence scan, primary screen (AID 1110); conditions: higher = more signal
Chain of Left-right determination factor 2 (Homo sapiens) (O00292 whole entry, looked up): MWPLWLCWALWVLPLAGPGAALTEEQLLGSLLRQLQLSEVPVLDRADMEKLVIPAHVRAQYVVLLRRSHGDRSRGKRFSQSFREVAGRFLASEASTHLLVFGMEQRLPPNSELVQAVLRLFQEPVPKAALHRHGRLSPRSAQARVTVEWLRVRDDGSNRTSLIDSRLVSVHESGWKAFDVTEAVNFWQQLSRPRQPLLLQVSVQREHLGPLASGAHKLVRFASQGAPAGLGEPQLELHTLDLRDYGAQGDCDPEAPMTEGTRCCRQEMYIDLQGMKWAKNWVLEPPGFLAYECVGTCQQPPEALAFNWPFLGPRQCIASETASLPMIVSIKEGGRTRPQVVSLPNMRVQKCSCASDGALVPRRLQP

[4] = biological target: Calmodulin-1 (Homo sapiens) (UniProt P0DP23); test: small molecules binding calmodulin-1 with EGTA – biochemical, small-molecule microarray, Cy5-labelled CALM1, profiling panel (AID 1111); conditions: Cy5-CALM1 binding fluorescence, higher = more signal;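 also: labelled calmodulin applied in Tris saline Tween buffer holding calcium plus EGTA and DTT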
[5] = biological target: Calmodulin-1 (Homo sapiens) (UniProt P0DP23); test: small molecules binding Ca-loaded calmodulin-1 – biochemical, small-molecule microarray, Cy5-labelled CALM1, plus calcium, artefact control for SMM control-protein annotation, profiling panel (AID 1112); conditions: Cy5-CALM1 binding fluorescence, higher = more signal;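 also: score merges spot fluorescence with signal to noise from triplicate slides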
[6] = probe aWnt5a binding to arrayed compounds – biochemical, biotinylated probe, 635/667 nm fluorescence, primary screen (AID 1113); conditions: small-molecule microarray, higher = more signal;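 also: score merges 667 nm fluorescence intensity with signal-to-noise per printed feature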
[7] = probe aShh binding to arrayed compounds – biochemical, biotinylated probe, 635/667 nm fluorescence, primary screen (AID 1114); conditions: small-molecule microarray, higher = more signal;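 also: probe is biotin-labelled aShh protein from a stem cell growth factor screen; measures binding of labelled protein to compounds printed on the slide; score merges feature fluorescence at 667 nm with signal-to-noise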
[8] = probe aNog binding to arrayed compounds – biochemical, biotinylated probe, 635/667 nm fluorescence, primary screen (AID 1115); conditions: small-molecule microarray, higher = more signal;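 also: probe is biotinylated aNog protein used at 0.15 µg/mL for 1 h at 4 C; z-score combines 667 nm fluorescence of each spot with its signal to noise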
[9] = biological target: Torsin-1A-interacting protein 1 (Homo sapiens) (UniProt Q5JTV8); test: compound microarray binding of lysate hLAP1 – cell lysate, small-molecule microarray, COS7 lysate, 635/667 nm fluorescence, primary screen (AID 1116); conditions: 635 nm fluorescence, higher = more signal
Chain of Torsin-1A-interacting protein 1 (Homo sapiens) (Q5JTV8 whole entry, looked up): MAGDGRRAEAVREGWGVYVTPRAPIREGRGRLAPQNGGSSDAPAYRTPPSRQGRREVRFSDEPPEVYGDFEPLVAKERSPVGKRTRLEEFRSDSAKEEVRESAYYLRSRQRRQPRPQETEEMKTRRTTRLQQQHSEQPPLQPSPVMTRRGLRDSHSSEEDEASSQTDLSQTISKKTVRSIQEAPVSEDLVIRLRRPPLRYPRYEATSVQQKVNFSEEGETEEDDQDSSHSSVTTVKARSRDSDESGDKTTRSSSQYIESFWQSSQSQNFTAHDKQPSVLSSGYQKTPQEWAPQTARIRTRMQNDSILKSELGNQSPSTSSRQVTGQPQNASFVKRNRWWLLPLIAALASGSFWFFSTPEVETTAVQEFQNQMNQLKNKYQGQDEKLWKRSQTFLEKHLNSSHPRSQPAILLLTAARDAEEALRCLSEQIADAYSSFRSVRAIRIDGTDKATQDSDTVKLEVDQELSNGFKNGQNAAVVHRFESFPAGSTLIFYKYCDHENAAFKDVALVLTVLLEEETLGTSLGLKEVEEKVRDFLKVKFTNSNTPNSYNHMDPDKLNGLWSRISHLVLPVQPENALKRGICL

[10] = biological target: Alpha-bungarotoxin (Bungarus multicinctus) (UniProt P60615); test: compounds binding labelled alpha-BTX control protein – biochemical, small-molecule microarray, Alexa647 label, 635/667 nm fluorescence, artefact control for SMM control protein annotation, profiling panel (AID 1117); conditions: alpha-BTX-A647 binding fluorescence, higher = more signal
Chain of Alpha-bungarotoxin (Bungarus multicinctus) (P60615 whole entry, looked up): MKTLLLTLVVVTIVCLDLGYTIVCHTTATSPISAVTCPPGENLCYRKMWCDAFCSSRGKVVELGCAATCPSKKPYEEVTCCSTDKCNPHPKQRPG

Albumin (Bos taurus) = Albumin (Bos taurus) (UniProt P02769); test: compounds binding labelled BSA control protein – biochemical, small-molecule microarray, Alexa647 label, 635/667 nm fluorescence, artefact control for SMM control protein annotation, profiling panel (AID 1118); conditions: BSA-A647 binding, fluorescence 635 nm, higher = more signal;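 also: score merges 667 nm emission intensity and signal-to-noise per printed compound spot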
Chain of Albumin (Bos taurus) (P02769 whole entry, looked up): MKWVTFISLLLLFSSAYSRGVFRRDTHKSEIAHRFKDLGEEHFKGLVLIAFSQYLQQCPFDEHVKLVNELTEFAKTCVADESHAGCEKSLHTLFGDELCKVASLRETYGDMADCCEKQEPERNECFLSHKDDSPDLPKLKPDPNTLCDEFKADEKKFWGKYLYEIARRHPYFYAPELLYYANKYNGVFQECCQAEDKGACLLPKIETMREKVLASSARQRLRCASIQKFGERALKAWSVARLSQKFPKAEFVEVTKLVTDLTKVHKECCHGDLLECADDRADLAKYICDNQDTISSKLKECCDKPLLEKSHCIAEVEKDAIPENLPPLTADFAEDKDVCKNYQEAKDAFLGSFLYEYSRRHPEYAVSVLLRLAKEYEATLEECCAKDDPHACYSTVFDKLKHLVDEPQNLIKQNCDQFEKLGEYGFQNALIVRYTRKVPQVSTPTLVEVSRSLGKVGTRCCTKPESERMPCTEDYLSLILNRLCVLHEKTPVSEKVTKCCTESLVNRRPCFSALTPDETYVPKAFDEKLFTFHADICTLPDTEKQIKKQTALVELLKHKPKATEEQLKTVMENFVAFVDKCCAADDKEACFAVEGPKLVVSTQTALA

[11] = probe aXIP binding to arrayed compounds – biochemical, NeuroSMM set, 635/667 nm fluorescence, primary screen (AID 1119); conditions: small-molecule microarray, higher = more signal, called active from +8 up or from −8 down;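 also: probe is the protein aXip251-270 applied at 1 µg/mL to compound-printed slides; binding of probe to printed compounds measured as 667 nm fluorescence plus signal to noise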
[12] = probe aNOTCH3 binding on compound microarray – biochemical, small-molecule microarray, 635/667 nm fluorescence, primary screen (AID 1120); conditions: higher = more signal;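 also: probe is a biotin-tagged antibody raised against NOTCH3 rather than NOTCH3 protein; score merges spot fluorescence near 667 nm with spot signal to noise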
[13] = probe aNOTCH2 binding on compound microarray – biochemical, small-molecule microarray, 635/667 nm fluorescence, primary screen (AID 1121); conditions: higher = more signal;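 also: score merges feature fluorescence read at 667 nm with its signal to noise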
[14] = biological target: Carbonic anhydrase 2 (Homo sapiens) (UniProt P00918); test: compounds binding carbonic anhydrase 2 – biochemical, small-molecule microarray, Alexa647-labelled CAII, profiling panel (AID 1122); conditions: CAII-A647 binding fluorescence, higher = more signal
[15] = COS7 lysate on small-molecule microarray, probe aHis, 635 nm (AID 1123); conditions: COS7 cell lysate, fluorescence, higher = more signal;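 also: z-score combines 667nm fluorescence intensity with signal-to-noise per printed compound spot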
[16] = probe aLAP1 signal on lysate-treated microarray – cell lysate, small-molecule microarray, COS7 lysate, primary screen (AID 1124); conditions: probe aLAP1, fluorescence, higher = more signal;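 also: lysate comes from COS7 cells expressing LAP1 and is applied at 0.3 µg/mL; score merges spot fluorescence near 667 nm with signal-to-noise over triplicate slides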
Sam68 (KHDRBS1) = test: compounds binding KHDRBS1 protein – biochemical, small-molecule microarray, 635 nm fluorescence, primary screen (AID 1125); conditions: higher = more signal;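 also: score merges 667 nm channel intensity with signal to noise over triplicate slides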
[17] = tested on: Chordin-like protein 2 (CHRDL2); test: compounds binding chordin-like 2 – biochemical, small-molecule microarray, 635 nm fluorescence, primary screen (AID 1126); conditions: fluorescence 635 nm, higher = more signal;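 also: printed compound slides probed with Chrdl2 protein at 4 µg/mL for 1 h at 4 C; score merges 667 nm emission intensity with signal to noise over three replicate slides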
[18] = biological target: Concanavalin-A (Canavalia ensiformis) (UniProt P02866); test: compounds binding concanavalin A lectin – biochemical, small-molecule microarray, Alexa647 label, 635 nm, artefact control for SMM control protein annotation, primary screen (AID 1127); conditions: ConA-A647 binding fluorescence, higher = more signal;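 also: z combines 667 nm emission intensity with signal-to-noise across three replicate slides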
Chain of Concanavalin-A (Canavalia ensiformis) (P02866 whole entry, looked up): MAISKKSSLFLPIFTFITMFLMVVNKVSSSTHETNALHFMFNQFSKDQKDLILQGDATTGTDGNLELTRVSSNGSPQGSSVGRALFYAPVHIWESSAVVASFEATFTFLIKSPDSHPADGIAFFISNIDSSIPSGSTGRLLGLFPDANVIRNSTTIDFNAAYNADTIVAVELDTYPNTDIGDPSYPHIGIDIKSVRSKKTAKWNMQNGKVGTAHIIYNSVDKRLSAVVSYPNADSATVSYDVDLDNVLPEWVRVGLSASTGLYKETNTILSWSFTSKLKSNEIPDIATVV

Row | Compound | composite z-score [1] | z-score [2] | composite z-score [3] | composite z-score [4] | composite z-score [5] | composite z-score [6] | composite z-score [7] | composite z-score [8] | composite z-score [9] | composite z-score [10] | composite z-score (Albumin (Bos taurus)) | composite Z-score [11] | composite z-score [12] | composite z-score [13] | composite z-score [14] | composite z-score [15] | composite z-score [16] | composite z-score (Sam68 (KHDRBS1)) | composite z-score [17] | composite z-score [18]
1 | [N-]=[N+]=Nc1ccccc1C[C@]1(C(=O)NCCN2CCOCC2)N=C(c2ccc(OCCCO)cc2)O[C@H]1c1ccccc1N=[N+]=[N-] | 1.12 | -2.49 | 0.863 | 1.1 | -0.198 | 0.136 | -0.138 | 1.85 | 1.51 | 1.12 | 0.892 | 0.241 (inactive) | 0.505 | 0.141 | 0.584 | 2.84 | 0.505 | 1.29 | 0.415 | 1.15
2 | Cc1ccc(S[C@]2(C(=O)O)CC(=O)N(C3CCCCC3)[C@@H]2c2ccc(CO)cc2)cc1 | 0.755 | -1.2 | -0.442 | 0.381 | -1.39 | 0.0581 | 0.428 | 1.1 | 0.578 | 0.842 | 0.242 | 0.842 (inactive) | -0.398 | 0.0394 | 0.714 | 1.29 | 0.975 | 1.31 | -0.134 | 1.16
3 | N#Cc1ccc(NN2C(C(O)c3ccco3)C=CC3C(=O)N(c4ccccc4)C(=O)C32)cc1 (stereo not given) | -0.345 | -0.36 | -0.0879 | 0.144 | -0.539 | 0.0012 | -0.0035 | 0.531 | -0.247 | 0.518 | 0.488 | 0.499 (inactive) | 0.188 | -0.0148 | 0.89 | 1.5 | 0.687 | 0.0163 | 0.111 | 0.458
4 | COc1ccc([Si](C)(C)[C@H]2[C@H](CCn3cc(CCO)nn3)O[C@@]3(C(=O)N(Cc4cccc(N5C(=O)c6cccc7cccc5c67)c4)c4ccccc43)[C@@H]2C)cc1 | 1.1 | -5.14 | 0.464 | 0.35 | 0.241 | -0.136 | 0.131 | 1.01 | 1.46 | 1.07 | 0.451 | 0.525 (inactive) | 0.0311 | -0.0974 | 0.584 | 0.791 | 1.65 | 1.22 | 0.438 | 1.11
5 | COc1ccc([Si](C)(C)[C@H]2[C@H](CCO)O[C@@]3(C(=O)N(Cc4cccc(N5CCOC5=O)c4)c4ccccc43)[C@@H]2C)cc1 | 1.1 | -4.39 | 0.118 | 1.4 | -0.207 | -0.101 | 0.0668 | -0.118 | -0.18 | 0.355 | 0.688 | 0.207 (inactive) | 0.0203 | -0.0942 | 0.281 | 1.04 | -0.15 | 0.996 | -0.0894 | 1.1
6 | CN(C)C(=O)[C@@]1(CCC(=O)OC(C)(C)C)N=C(c2ccc(OCCCO)cc2)O[C@H]1c1ccccc1N=[N+]=[N-] | 1.54 | 1.58 | 0.494 | 1.61 | 0.727 | 0.0839 | 0.246 | 0.948 | 2.15 | 2.63 | 1.03 | 0.0421 (inactive) | 0.315 | -0.0129 | 0.812 | 3.31 | 1.25 | 1.3 | -0.18 | 1.11
7 | C/C=C/[C@@H](CCn1cc([C@H](O)c2ccccc2)nn1)[Si](C)(C)c1ccc(OC)cc1 | 0.434 | -2.6 | -1.32 | -1.34 | -1.35 | -0.012 | 0.0639 | -0.738 | 0.834 | 0.478 | -0.91 | 2.17 (inactive) | -0.367 | -0.195 | -0.105 | 1.15 | 0.614 | -0.123 | 0.0697 | -0.333
8 | CCOc1cc(C(O)C2C=CC3C(=O)NC(=O)C3N2Nc2ccccn2)ccc1O (stereo not given) | -0.357 | 0.294 | 0.205 | 0.384 | -0.108 | -0.198 | -0.117 | 0.0258 | 0.229 | 0.297 | 0.409 | 0.057 (inactive) | -0.0663 | 0.0065 | 0.121 | -0.086 | 0.241 | -0.352 | 0.143 | 0.0306
9 | CC(C)(C)N1CC=CC23O[C@@H]4C=CCCOC(=O)C4[C@H]2C(=O)N(CCCO)[C@@H]3C1=O (stereo not given in full) | -0.371 | -1.17 | -0.611 | -0.801 | -0.97 | -0.172 | -0.0769 | -0.118 | 0.0642 | -1.39 | -2.01 | 0.494 (inactive) | -0.222 | -0.177 | 0.405 | -0.552 | -0.0817 | -1.76 | -0.487 | -3.17
10 | CC[C@@H]1[C@@H]2C3C(=O)N(CC)C(=O)C3CC(=O)[C@@H]2[C@H](c2ccc(C)cc2)N1S(=O)(=O)c1ccc(C)cc1 (stereo not given in full) | 1.42 | -1.64 | 0.336 | 0.742 | 0.409 | -0.0761 | 0.232 | -0.546 | 1.22 | 0.564 | 0.701 | -0.304 (inactive) | 0.0077 | 0.131 | 0.749 | 2.61 | 1.64 | 1.34 | -0.337 | 0.876
11 | CC1CC/C=C\[C@H]2OC34C=CCN(c5ccc(Cl)cc5)C(=O)[C@H]3N(C(CO)C(C)C)C(=O)[C@]4(C)C2C(=O)O1 (stereo not given in full) | -0.806 | -0.392 | -1.22 | -0.505 | 0.0376 | -0.152 | -0.154 | -0.679 | 0.184 | -0.59 | 0.788 | -0.0965 (inactive) | -0.28 | -0.174 | 0.859 | 0.253 | 0.438 | -0.932 | -0.169 | -0.983

— PubChem BioAssay
